Holding throughout (conditions): Compound concentration 20.0 uM
Assay [1] has as its target Tyrosine-protein kinase ABL1 (Homo sapiens) (UniProt P00519).
For assay [2], the target named is Bromodomain-containing protein 4 (Homo sapiens) (UniProt O60885).
The target of assay [3] is Cyclin-dependent kinase 2 (Homo sapiens) (UniProt P24941).
Assay [4] concerns the target Casein kinase I isoform delta (Homo sapiens) (UniProt P48730).
Assay [5] has as its target Glycogen synthase kinase-3 beta (Homo sapiens) (UniProt P49841).
Assay [6] has as its target Mitogen-activated protein kinase 1 (Homo sapiens) (UniProt P28482).
Assay [7] addresses T1, Aurora kinase A (Homo sapiens) (UniProt O14965).
T1 sequence (whole entry): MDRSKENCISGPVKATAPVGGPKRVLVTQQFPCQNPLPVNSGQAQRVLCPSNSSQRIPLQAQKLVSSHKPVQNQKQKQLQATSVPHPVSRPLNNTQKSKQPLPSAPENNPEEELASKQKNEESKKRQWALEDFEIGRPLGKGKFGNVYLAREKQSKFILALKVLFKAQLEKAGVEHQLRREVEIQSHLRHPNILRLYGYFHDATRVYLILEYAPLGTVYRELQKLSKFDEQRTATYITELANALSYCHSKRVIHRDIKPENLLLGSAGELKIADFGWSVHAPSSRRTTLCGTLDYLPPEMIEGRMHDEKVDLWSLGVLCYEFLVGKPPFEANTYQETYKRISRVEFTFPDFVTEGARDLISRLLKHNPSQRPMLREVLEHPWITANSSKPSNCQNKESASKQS

Assay [8] deals with T2, Transcription intermediary factor 1-alpha (Homo sapiens) (UniProt O15164).
T2 sequence (whole entry): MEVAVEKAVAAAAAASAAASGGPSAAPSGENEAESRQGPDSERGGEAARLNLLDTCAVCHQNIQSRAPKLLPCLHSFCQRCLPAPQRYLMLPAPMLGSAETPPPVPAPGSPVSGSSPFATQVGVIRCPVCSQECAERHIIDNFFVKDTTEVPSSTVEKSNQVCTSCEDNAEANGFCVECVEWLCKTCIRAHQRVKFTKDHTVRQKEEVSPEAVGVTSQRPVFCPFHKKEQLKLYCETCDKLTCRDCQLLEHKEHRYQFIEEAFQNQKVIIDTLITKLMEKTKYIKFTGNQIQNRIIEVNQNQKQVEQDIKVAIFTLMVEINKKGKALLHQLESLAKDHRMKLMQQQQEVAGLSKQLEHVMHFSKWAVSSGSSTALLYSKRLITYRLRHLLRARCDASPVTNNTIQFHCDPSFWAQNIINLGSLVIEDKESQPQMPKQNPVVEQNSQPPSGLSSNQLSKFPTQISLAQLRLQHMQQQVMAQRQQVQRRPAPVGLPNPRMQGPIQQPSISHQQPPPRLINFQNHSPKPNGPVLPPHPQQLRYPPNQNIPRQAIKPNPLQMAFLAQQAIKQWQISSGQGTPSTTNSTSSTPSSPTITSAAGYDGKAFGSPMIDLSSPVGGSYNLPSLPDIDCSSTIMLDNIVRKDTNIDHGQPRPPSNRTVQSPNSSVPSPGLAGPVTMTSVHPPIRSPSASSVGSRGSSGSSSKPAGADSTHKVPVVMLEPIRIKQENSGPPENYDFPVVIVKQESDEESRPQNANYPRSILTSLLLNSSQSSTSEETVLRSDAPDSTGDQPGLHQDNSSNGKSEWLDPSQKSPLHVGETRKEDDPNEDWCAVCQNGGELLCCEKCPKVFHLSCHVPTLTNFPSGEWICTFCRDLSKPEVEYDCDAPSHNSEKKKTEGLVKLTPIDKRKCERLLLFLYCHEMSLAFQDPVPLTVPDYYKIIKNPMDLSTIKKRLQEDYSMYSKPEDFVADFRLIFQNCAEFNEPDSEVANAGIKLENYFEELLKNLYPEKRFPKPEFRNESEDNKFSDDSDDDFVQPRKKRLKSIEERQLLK

Residues, ends and D or L forms follow the SMILES beside them. *: point of attachment. Boc = CC(C)(C)OC(=O)*

Chain of Tyrosine-protein kinase ABL1 (Homo sapiens) (P00519 whole entry): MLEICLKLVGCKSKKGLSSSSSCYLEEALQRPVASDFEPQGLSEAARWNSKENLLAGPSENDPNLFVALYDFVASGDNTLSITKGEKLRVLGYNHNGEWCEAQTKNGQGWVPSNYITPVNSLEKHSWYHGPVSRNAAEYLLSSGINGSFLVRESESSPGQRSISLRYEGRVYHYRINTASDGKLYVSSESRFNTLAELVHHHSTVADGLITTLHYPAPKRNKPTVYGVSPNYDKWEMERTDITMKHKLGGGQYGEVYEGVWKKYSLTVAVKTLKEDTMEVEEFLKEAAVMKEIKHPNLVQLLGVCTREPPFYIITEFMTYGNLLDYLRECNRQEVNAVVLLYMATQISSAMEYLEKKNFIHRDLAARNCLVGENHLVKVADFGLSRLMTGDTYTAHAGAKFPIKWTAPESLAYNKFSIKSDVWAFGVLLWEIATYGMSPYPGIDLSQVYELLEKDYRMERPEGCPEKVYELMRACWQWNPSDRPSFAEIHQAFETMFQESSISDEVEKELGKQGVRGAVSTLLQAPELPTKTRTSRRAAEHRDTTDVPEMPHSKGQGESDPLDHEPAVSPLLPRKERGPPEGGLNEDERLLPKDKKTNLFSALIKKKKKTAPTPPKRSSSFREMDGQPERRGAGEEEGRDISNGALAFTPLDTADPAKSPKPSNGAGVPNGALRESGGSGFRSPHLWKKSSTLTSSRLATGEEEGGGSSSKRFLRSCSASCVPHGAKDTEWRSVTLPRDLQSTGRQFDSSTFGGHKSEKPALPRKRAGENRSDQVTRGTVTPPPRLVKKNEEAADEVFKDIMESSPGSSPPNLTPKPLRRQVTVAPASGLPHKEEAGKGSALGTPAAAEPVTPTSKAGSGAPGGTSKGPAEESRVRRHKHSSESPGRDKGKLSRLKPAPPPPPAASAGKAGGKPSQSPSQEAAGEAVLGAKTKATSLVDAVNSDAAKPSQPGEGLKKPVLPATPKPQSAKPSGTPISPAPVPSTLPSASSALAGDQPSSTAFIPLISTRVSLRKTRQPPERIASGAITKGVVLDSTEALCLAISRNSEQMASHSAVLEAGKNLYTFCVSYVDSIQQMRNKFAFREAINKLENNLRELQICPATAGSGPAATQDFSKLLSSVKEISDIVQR
Chain of Glycogen synthase kinase-3 beta (Homo sapiens) (P49841 whole entry, looked up): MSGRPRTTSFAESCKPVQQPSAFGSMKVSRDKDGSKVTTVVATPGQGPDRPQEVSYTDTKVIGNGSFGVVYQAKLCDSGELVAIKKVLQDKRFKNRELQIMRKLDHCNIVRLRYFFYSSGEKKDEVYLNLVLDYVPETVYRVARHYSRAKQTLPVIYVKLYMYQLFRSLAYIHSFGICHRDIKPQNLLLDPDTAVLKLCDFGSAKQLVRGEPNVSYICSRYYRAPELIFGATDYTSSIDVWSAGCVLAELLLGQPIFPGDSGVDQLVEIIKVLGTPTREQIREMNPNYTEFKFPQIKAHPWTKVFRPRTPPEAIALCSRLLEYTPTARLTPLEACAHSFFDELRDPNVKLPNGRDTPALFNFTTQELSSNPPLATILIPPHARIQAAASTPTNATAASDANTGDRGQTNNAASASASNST
Chain of Casein kinase I isoform delta (Homo sapiens) (P48730 whole entry, looked up, canonical isoform): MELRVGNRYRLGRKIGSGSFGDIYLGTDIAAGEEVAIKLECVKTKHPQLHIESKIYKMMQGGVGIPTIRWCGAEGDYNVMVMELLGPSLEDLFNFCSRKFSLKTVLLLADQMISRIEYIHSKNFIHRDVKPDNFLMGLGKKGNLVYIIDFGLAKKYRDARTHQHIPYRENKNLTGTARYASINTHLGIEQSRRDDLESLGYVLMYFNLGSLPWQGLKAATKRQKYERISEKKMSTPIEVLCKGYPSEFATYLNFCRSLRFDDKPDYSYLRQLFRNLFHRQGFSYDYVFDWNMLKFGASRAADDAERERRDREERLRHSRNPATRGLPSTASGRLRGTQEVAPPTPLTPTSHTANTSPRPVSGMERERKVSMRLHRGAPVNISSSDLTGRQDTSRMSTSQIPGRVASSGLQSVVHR
Chain of Mitogen-activated protein kinase 1 (Homo sapiens) (P28482 whole entry): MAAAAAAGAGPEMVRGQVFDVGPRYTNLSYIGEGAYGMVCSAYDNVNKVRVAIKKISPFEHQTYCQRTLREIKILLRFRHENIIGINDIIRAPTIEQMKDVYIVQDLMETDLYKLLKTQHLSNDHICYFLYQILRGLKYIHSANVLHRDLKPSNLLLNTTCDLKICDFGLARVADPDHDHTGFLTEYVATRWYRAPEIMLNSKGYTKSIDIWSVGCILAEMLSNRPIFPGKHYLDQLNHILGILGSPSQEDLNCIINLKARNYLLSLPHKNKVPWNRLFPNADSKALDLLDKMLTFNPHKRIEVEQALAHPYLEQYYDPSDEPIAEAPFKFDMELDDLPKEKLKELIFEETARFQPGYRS

For orientation: ΔTm means the change in melting temperature against a reference sample. Take `O=C(c1ccc2[nH]ccc2c1)N1CCN(S(=O)(=O)c2ccc3[nH]c(=O)oc3c2)CC1`: the ΔTm in assay [1] is 0.69 °C; in assay [2], -2.8 °C; in assay [3], -0.68 °C; in assay [4], 0.15 °C; in assay [5], 0 °C; in assay [6], 0.48 °C. Also, the ΔTm was -1.69 °C in assay [7] and -0.16 °C in assay [8].
`C[C@@H]1O[C@@H](CC(=O)O)CC2=C1C(=O)c1c(O)cccc1C2=O`: the ΔTm is 0.53 °C in assay [1]; -3.04 °C in assay [2]; 0.21 °C in assay [3]; -1.39 °C in assay [4]; -2.21 °C in assay [5]; -0.24 °C in assay [6]. Further, the ΔTm in assay [7] is -2.94 °C; in assay [8], -2.3 °C.
Take `Cc1nc(-c2cnn(C)c2-c2ccc(C(F)(F)F)cn2)c2c(N3CCC3)ncnn12`: the ΔTm in assay [1] was 0.74 °C; in assay [2], -3.11 °C; in assay [3], 0.08 °C; in assay [4], -0.17 °C; in assay [5] it was -0.34 °C; in assay [6] it was 0.1 °C. Moreover, the ΔTm in assay [7] was -2.46 °C; in assay [8], 0.34 °C.
In the case of `CS(=O)(=O)c1ccc(Oc2cc(F)cc(C#N)c2)c2c1[C@H](O)[C@H](F)[C@@H]2F`, the ΔTm is 0.05 °C in assay [1]; 2.78 °C in assay [2]; 0.17 °C in assay [3]; -0.33 °C in assay [4]; -0.61 °C in assay [5]; 0.64 °C in assay [6]. Further, the values for the ΔTm in assay [7] and in assay [8] were -2.09 °C and 1.99 °C, respectively.
As to `CC(=O)N1CCC(Nc2cc(C(=O)NC[C@H](O)CN3CCc4ccccc4C3)ncn2)CC1`, the ΔTm in assay [1] was 0.44 °C; in assay [2] it was -0.33 °C; in assay [3] it was 0.19 °C; in assay [4], 0.07 °C; in assay [5] it was 0.18 °C; in assay [6], 0.06 °C. Besides, the ΔTm in assay [7] was -0.79 °C; in assay [8] it was -0.38 °C.
Turning to `Cc1cc(C)c(CNC(=O)c2cc(-c3ccc(N4CCN(C)CC4)nc3)cc3c2c(C)cn3C(C)C)c(=O)[nH]1`, the ΔTm in assay [1] is 0.38 °C; in assay [2], -2.02 °C; in assay [3], 0.39 °C; in assay [4], 0.02 °C; in assay [5], 0 °C; in assay [6], 0.02 °C. Also, the ΔTm in assay [7] is -1.34 °C; in assay [8], -0.72 °C.
On to `CC(=O)N1CCN([C@H]2CCC[C@@H](NC(=O)c3cc4c(F)ccc(C)c4[nH]3)C2)CC1`, for which the ΔTm in assay [1] is 0.05 °C; in assay [2], -1.42 °C; in assay [3], 0.08 °C; in assay [4], 0.26 °C; in assay [5], -1.37 °C; in assay [6], 0.01 °C. In addition, the ΔTm is -0.09 °C in assay [7] and -1.38 °C in assay [8].
For `Cc1cc(OCc2nnc(SC3CCCC3)n2-c2cccnc2)ccc1-c1ccc(S(C)(=O)=O)cc1`, the ΔTm in assay [1] was -1.4 °C; in assay [2], -2.52 °C; in assay [3], 0.2 °C; in assay [4], -0.2 °C; in assay [5], -4.14 °C; in assay [6], 0 °C. Besides, the figures for the ΔTm in assay [7] and in assay [8] were -1.26 °C and 0.18 °C, respectively.
Turning to `COc1cc(Nc2ncc(F)c(Nc3ccc4c(n3)N(COP(=O)(O)O)C(=O)C(C)(C)O4)n2)cc(OC)c1OC`, the ΔTm is 2.78 °C in assay [1]; 0.11 °C in assay [2]; 5.51 °C in assay [3]; 0.24 °C in assay [4]; -0.66 °C in assay [5]; -0.75 °C in assay [6]. Moreover, the ΔTm in assay [7] is 13.3 °C; in assay [8] it was -1.96 °C.
Regarding `Cc1ccc(C)c(-n2sc3cc(F)ccc3c2=O)c1`, the ΔTm in assay [1] is -15.6 °C; in assay [2], -11.5 °C; in assay [3] it was -5.52 °C; in assay [4] it was -0.06 °C; in assay [5], 0 °C; in assay [6] it was -16.1 °C. Besides, the results for the ΔTm in assay [7] and in assay [8] were -1.97 °C and 0 °C, respectively.
As to `C[C@@H]1CCC[C@H](C)N1NC(=O)c1ccc(Cl)c(S(N)(=O)=O)c1`, the shift in melting temperature (ΔTm) in assay [1] is 0.07 °C; in assay [2], -0.69 °C; in assay [3] it was 0.04 °C; in assay [4] it was -0.23 °C; in assay [5] it was -0.93 °C; in assay [6], 0.04 °C. For the same compound, the ΔTm was -1.59 °C in assay [7] and 0.4 °C in assay [8].
On to `CC(C)(C)OC(=O)N1CCC[C@H]1C(=O)N1CCC[C@H]1C=O` (Boc-Pro-Pro-aldehyde), for which the ΔTm was 0.36 °C in assay [1]; -1.7 °C in assay [2]; 0.06 °C in assay [3]; -0.53 °C in assay [4]; -0.11 °C in assay [5]; 0.63 °C in assay [6]. For the same compound, the ΔTm in assay [7] is -2.5 °C; in assay [8], -0.63 °C.
As to `COc1ccc(CNc2nc(N3CCC[C@H]3CO)ncc2C(=O)NCc2ncccn2)cc1Cl`, the ΔTm is 0.44 °C in assay [1]; -1.19 °C in assay [2]; -0.26 °C in assay [3]; 0.12 °C in assay [4]; 0.12 °C in assay [5]; 0.04 °C in assay [6]. The ΔTm is -1.84 °C in assay [7] and -0.51 °C in assay [8].
As for `CS(=O)(=O)N1CCN(C(=O)c2cnc3ccc(F)cc3c2N2CCC(C#N)(c3ccccc3)CC2)CC1`, the ΔTm is 0.43 °C in assay [1]; -2.17 °C in assay [2]; -0.17 °C in assay [3]; 0.48 °C in assay [4]; 0.47 °C in assay [5]; -0.62 °C in assay [6]. In addition, the ΔTm is -0.82 °C in assay [7] and 0 °C in assay [8].
On to `Cc1ccc(F)c2cc(C(=O)N[C@@H]3CCC[C@H](N4CC[C@H](N(C)S(C)(=O)=O)C4)C3)[nH]c12`, for which the ΔTm was 0.55 °C in assay [1]; -1.2 °C in assay [2]; 0.24 °C in assay [3]; 0.73 °C in assay [4]; -1.31 °C in assay [5]; -0.53 °C in assay [6]. The ΔTm is 0.21 °C in assay [7] and -1.39 °C in assay [8].
On to `N#Cc1cc2cc(CN3CCC(Nc4ncnc5sc(CC(F)(F)F)cc45)CC3)ccc2[nH]1`, for which the ΔTm was 0.42 °C in assay [1]; 1.04 °C in assay [2]; 0.06 °C in assay [3]; 1.89 °C in assay [4]; -0.5 °C in assay [5]; 0.61 °C in assay [6]. In addition, the ΔTm in assay [7] was -0.57 °C; in assay [8], 1.28 °C.
`COc1nc(Nc2cc(S(C)(=O)=O)ccc2N[C@@H](c2cccc3c2OC(F)(F)O3)c2ncccc2Cl)nc(N2CCNCC2)n1`: the ΔTm in assay [1] was -0.96 °C; in assay [2] it was -4.95 °C; in assay [3], -3.51 °C; in assay [4], -0.34 °C; in assay [5], 0 °C; in assay [6], 0 °C. The ΔTm in assay [7] is -5.82 °C; in assay [8], 0.37 °C.
Turning to `O=C(C1CC1)N1CCN(Cn2sc3ccccc3c2=O)CC1`, the ΔTm in assay [1] is -7.31 °C; in assay [2], -4.76 °C; in assay [3], -3.3 °C; in assay [4] it was -0.26 °C; in assay [5], 0 °C; in assay [6] it was -4.19 °C. Besides, the ΔTm is -1.92 °C in assay [7] and 0 °C in assay [8].
Turning to `O=C(O)[C@@H]1CCCN(C(=O)n2cnc(-c3ccc(-c4cnc(N5CCOCC5)nc4)cc3)n2)[C@H]1c1ccccc1`, the ΔTm was 0.15 °C in assay [1]; -1.06 °C in assay [2]; -1.79 °C in assay [3]; 1.27 °C in assay [4]; -3.37 °C in assay [5]; 0.69 °C in assay [6]. For the same compound, the figures for the ΔTm in assay [7] and in assay [8] were -5.07 °C and 0 °C, respectively.
With `O=C(CCCCCCC(=O)Nc1ccc([C@H]2O[C@@H](CSc3nc(-c4ccccc4)c(-c4ccccc4)o3)C[C@@H](c3ccc(CO)cc3)O2)cc1)NO`, the ΔTm in assay [1] was -3.66 °C; in assay [2] it was -1.65 °C; in assay [3], -1.26 °C; in assay [4], 0 °C; in assay [5], 2.86 °C; in assay [6] it was -12.5 °C. The ΔTm turned out to be 2.82 °C in assay [7] and 3.56 °C in assay [8].
For `CCCN(CCC)c1ccc(C=O)cc1Br`, the ΔTm in assay [1] is 0.01 °C; in assay [2], -2.88 °C; in assay [3], -0.15 °C; in assay [4] it was -0.24 °C; in assay [5], -0.05 °C; in assay [6], 0.17 °C. Moreover, the ΔTm in assay [7] was -2.25 °C; in assay [8], -0.42 °C.
On to `CS(=O)(=O)c1ccc(-c2cnc(NCc3ccco3)n3cnnc23)cc1`, for which the ΔTm in assay [1] is 0.92 °C; in assay [2] it was -0.86 °C; in assay [3] it was 0.28 °C; in assay [4], 0.44 °C; in assay [5], -2.03 °C; in assay [6], 0.02 °C. The values for the shift in melting temperature (ΔTm) in assay [7] and in assay [8] were 0.67 °C and -1.77 °C, respectively.

The record behind these values is ChEMBL document CHEMBL5724796, “Tm Shift (DSF) assay results for EUbOPEN Chemogenomics Library” (2024).
